In publication PMC7862700, “An all-to-all approach to the identification of sequence-specific readers for epigenetic DNA modifications on cytosine” one finds binding signal data, which are given here for 1 sequence.

Holding throughout (experiment): DAPPL (digital affinity profiling via proximity ligation, sequencing); 10 mM Tris-HCl pH 7.5, 50 mM NaCl, 1 mM DTT, 4% glycerol, room temperature, 30 min; GST-TFs on glutathione beads, 16-mer random dsDNA library, 0.1% formaldehyde crosslink after washing; high values mean tight binding
The target of one assay is T1, FEV (Homo sapiens, UniProt Q99581 1-238).
T1 sequence: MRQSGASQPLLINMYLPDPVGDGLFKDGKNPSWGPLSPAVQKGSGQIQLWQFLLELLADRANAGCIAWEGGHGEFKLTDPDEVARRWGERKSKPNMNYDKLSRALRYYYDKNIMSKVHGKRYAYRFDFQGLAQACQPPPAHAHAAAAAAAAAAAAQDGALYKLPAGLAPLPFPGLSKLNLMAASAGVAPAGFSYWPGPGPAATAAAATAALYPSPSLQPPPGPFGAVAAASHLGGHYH
Conditions: protein: recombinant; tags: N-terminal GST; dsDNA, one strand shown. Summed up: (§1)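 Binding signal is defined as a hexamer's read frequency for one factor over its frequency for the tag-only sample. To obtain reads, GST-fused human transcription factors were expressed in yeast, captured on glutathione beads, barcoded with DNA and pooled with that sample. Pools met 200 nmole of a 16-mer random double-stranded DNA library in Tris/NaCl/DTT/glycerol buffer for 30 min at room temperature before washing, 0.1% formaldehyde crosslinking, proximity ligation (BsaI/T4 ligase, 1 h, 37 °C), PCR and Illumina NextSeq500 sequencing.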

Another assay has as its target ETV5 (Homo sapiens, UniProt P41161 1-510). Conditions: protein: recombinant; tags: N-terminal GST; dsDNA, one strand shown. Summed up: as §1
In a further assay the target is HSF1 (Homo sapiens, UniProt Q00613 1-529). Conditions: protein: recombinant; tags: N-terminal GST; chain copies: 3; dsDNA, one strand shown. Summed up:
as §1

The next assay deals with T2, SPIC (Homo sapiens, UniProt Q8N5J4 1-248).
T2 sequence: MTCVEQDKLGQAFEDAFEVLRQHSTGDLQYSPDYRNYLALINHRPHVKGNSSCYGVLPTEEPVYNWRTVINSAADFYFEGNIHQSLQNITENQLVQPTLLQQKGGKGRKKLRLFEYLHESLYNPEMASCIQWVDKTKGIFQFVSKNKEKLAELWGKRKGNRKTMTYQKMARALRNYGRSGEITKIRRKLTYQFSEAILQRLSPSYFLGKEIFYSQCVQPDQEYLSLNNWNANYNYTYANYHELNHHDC
As to conditions: protein: recombinant; tags: N-terminal GST; dsDNA, one strand shown. In short, it runs like this:
as §1

Another assay deals with ELF4 (Homo sapiens, UniProt Q99607 1-663). As to conditions: protein: recombinant; tags: N-terminal GST; dsDNA, one strand shown. Summed up:
as §1

A further assay has as its target T3, ELK4 (Homo sapiens, UniProt P28324-2 1-405).
T3 sequence: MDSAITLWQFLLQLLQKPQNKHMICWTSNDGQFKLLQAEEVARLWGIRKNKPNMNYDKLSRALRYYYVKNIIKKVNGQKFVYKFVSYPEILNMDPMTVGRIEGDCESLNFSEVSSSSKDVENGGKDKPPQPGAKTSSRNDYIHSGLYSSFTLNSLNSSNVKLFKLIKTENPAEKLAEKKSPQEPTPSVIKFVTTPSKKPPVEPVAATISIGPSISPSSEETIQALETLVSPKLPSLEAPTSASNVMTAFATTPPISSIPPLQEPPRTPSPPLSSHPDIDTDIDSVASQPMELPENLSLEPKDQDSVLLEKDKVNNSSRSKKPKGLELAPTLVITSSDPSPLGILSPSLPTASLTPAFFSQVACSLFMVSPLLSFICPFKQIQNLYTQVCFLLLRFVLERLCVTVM
As to conditions: protein: recombinant; tags: N-terminal GST; dsDNA, one strand shown. In short, it runs like this:
as §1

For the next assay, the target named is T4, ETV2 (Homo sapiens, UniProt O00321 1-342).
T4 sequence: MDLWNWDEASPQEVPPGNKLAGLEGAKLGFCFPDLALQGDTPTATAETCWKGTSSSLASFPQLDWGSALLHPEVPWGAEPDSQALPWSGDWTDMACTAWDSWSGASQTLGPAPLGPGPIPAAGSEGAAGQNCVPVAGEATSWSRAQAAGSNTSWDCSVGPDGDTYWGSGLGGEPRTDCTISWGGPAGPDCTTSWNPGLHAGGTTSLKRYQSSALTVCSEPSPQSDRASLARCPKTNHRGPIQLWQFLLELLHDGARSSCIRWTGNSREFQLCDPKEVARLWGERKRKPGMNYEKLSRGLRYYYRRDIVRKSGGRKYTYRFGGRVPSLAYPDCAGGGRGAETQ
Conditions: protein: recombinant; tags: N-terminal GST; dsDNA, one strand shown. Summed up:
as §1

Another assay deals with T5, ELF3 (Homo sapiens, UniProt P78545 1-371).
T5 sequence: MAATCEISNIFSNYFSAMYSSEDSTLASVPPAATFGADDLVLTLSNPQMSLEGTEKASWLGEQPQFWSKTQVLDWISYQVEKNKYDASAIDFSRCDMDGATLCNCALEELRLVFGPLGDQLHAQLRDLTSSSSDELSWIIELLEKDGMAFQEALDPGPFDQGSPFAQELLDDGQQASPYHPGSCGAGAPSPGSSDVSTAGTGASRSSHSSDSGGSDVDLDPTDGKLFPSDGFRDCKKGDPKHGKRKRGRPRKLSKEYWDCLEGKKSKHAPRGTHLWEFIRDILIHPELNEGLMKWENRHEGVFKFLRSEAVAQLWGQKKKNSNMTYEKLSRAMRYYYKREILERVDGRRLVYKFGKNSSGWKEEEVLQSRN
Conditions: protein: recombinant; tags: N-terminal GST; dsDNA, one strand shown. Summed up:
as §1

Another assay deals with CRX (Homo sapiens, UniProt O43186 1-299). Conditions: protein: recombinant; tags: N-terminal GST; dsDNA, one strand shown. In short, it runs like this: as §1
In another assay the target is ETV1 (Homo sapiens, UniProt P50549 1-477). Conditions: protein: recombinant; tags: N-terminal GST; dsDNA, one strand shown. In short, it runs like this:
as §1

A further assay concerns the target T6, ERF (Homo sapiens, UniProt P50548 1-548).
T6 sequence: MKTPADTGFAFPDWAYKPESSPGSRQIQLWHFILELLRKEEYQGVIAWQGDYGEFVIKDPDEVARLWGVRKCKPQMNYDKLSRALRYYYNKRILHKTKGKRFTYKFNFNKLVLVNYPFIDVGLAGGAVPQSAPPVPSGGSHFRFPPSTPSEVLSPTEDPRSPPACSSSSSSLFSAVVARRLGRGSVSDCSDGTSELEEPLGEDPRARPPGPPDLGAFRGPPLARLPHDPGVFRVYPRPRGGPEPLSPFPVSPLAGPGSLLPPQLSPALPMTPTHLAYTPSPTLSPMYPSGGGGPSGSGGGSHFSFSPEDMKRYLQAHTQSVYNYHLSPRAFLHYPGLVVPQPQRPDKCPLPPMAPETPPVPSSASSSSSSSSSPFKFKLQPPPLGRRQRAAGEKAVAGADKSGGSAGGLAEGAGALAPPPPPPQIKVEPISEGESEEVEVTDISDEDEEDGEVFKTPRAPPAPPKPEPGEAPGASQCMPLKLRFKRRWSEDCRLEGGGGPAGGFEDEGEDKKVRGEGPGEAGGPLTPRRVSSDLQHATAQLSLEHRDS
Conditions: protein: recombinant; tags: N-terminal GST; dsDNA, one strand shown. In short, it runs like this: as §1

A further assay concerns the target T7, ETV3L (Homo sapiens, UniProt Q6ZN32 1-361).
T7 sequence: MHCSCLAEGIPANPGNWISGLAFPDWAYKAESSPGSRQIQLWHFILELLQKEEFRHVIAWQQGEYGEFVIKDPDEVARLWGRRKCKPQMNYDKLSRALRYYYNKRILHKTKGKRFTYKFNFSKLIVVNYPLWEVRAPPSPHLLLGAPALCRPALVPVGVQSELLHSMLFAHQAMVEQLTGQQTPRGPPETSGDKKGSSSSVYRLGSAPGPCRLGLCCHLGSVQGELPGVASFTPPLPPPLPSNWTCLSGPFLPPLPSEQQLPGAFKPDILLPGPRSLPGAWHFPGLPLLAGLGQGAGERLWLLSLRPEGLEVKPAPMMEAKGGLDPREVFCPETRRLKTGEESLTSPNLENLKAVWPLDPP
As to conditions: protein: recombinant; tags: N-terminal GST; dsDNA, one strand shown. In short, it runs like this: as §1

In a further assay the target is T8, ETS2 (Homo sapiens, UniProt P15036 1-469).
T8 sequence: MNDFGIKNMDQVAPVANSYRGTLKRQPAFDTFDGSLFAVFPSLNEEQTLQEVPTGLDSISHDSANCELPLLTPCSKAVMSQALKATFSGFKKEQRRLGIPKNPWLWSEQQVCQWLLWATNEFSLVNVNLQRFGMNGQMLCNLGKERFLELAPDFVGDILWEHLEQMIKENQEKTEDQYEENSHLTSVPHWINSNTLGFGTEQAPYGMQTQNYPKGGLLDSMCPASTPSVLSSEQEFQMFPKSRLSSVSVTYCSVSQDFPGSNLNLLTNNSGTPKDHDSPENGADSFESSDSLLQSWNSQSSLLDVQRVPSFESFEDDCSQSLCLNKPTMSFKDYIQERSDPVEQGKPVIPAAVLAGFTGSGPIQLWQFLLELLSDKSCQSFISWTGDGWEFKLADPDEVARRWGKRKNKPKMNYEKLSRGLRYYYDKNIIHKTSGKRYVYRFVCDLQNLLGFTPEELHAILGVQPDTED
As to conditions: protein: recombinant; tags: N-terminal GST; dsDNA, one strand shown. Summed up: as §1

Another assay concerns the target T9, SPDEF (Homo sapiens, UniProt O95238 1-335).
T9 sequence: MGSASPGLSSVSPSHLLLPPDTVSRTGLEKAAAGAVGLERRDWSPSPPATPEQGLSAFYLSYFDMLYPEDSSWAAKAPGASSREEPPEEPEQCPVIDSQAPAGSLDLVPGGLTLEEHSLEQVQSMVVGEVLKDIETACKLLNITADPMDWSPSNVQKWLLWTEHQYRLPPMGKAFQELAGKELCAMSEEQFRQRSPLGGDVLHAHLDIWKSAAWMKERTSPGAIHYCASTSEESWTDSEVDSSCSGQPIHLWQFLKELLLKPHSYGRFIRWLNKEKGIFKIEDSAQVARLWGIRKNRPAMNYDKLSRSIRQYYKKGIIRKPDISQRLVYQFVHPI
Conditions: protein: recombinant; tags: N-terminal GST; dsDNA, one strand shown. Summed up:
as §1

A further assay addresses T10, ETV7 (Homo sapiens, UniProt Q9Y603 1-341).
T10 sequence: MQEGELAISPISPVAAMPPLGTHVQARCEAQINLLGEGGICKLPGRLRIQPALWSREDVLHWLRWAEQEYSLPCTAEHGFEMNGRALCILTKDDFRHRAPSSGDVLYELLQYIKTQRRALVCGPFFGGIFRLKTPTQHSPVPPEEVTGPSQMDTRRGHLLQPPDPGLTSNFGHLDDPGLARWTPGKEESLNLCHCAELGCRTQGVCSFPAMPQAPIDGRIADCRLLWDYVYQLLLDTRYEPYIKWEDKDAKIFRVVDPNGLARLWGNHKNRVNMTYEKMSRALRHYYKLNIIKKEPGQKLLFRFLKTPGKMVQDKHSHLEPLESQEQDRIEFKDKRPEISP
Conditions: protein: recombinant; tags: N-terminal GST; dsDNA, one strand shown. In short, it runs like this:
as §1

The target in a further assay is T11, ELF5 (Homo sapiens, UniProt Q9UKW6-2 1-255).
T11 sequence: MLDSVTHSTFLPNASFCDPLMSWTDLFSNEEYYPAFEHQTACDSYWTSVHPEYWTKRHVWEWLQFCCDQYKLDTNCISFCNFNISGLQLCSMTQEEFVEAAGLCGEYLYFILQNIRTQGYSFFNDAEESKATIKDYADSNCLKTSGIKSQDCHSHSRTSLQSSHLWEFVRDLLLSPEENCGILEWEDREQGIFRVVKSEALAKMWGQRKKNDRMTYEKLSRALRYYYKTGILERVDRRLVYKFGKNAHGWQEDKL
As to conditions: protein: recombinant; tags: N-terminal GST; dsDNA, one strand shown. Summed up:
as §1

The target in another assay is T12, ETV3 (Homo sapiens, UniProt P41162-2 1-143).
T12 sequence: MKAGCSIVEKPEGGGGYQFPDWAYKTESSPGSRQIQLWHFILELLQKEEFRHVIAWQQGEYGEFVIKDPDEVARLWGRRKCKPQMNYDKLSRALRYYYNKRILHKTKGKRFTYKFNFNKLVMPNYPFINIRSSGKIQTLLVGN
Conditions: protein: recombinant; tags: N-terminal GST; dsDNA, one strand shown. Summed up: as §1

The target of a further assay is ETV6 (Homo sapiens, UniProt P41212 1-452). As to conditions: protein: recombinant; tags: N-terminal GST; dsDNA, one strand shown. Summed up: as §1
ETV6, sequence (P41212 whole entry): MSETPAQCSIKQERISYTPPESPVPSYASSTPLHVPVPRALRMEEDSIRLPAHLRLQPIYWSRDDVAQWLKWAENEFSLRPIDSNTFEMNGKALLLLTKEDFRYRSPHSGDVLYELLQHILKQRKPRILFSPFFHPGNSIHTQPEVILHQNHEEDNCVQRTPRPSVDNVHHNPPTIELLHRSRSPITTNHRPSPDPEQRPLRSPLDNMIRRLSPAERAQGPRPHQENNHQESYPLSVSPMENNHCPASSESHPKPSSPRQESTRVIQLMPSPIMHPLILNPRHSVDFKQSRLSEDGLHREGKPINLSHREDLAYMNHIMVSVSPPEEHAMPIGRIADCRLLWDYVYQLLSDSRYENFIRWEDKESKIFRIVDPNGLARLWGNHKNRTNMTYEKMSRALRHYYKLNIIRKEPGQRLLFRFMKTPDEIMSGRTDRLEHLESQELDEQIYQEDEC

ELF4, sequence (Q99607 whole entry): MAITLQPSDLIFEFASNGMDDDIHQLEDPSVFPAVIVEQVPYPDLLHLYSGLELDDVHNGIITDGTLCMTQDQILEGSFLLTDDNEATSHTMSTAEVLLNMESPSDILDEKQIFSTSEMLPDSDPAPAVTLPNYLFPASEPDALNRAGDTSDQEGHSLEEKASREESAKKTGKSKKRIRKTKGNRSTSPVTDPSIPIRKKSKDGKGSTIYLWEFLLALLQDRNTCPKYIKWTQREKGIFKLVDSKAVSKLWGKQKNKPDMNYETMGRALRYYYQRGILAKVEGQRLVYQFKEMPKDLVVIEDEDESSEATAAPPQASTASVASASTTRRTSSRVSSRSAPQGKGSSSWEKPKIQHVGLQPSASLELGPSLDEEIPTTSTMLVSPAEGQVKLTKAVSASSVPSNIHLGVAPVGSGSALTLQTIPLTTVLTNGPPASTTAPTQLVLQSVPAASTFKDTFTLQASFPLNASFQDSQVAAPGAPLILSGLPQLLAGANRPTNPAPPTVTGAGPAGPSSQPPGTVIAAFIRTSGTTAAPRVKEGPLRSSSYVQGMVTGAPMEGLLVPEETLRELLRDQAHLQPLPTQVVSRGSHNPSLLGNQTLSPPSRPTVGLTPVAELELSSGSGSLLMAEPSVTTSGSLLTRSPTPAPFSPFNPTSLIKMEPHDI
HSF1, sequence (Q00613 whole entry): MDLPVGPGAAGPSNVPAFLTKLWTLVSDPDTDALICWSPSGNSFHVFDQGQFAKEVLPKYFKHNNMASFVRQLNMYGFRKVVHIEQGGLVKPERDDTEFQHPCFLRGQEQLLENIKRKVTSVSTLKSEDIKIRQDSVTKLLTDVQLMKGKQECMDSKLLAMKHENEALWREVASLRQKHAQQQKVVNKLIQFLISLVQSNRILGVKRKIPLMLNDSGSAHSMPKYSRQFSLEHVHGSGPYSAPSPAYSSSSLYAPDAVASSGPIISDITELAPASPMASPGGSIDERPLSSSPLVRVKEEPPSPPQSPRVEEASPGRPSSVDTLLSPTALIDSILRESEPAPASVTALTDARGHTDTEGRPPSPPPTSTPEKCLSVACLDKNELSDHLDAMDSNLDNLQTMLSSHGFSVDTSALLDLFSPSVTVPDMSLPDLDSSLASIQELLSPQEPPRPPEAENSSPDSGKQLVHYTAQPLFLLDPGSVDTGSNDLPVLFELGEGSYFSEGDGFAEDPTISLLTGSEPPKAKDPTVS
ETV1, sequence (P50549 whole entry): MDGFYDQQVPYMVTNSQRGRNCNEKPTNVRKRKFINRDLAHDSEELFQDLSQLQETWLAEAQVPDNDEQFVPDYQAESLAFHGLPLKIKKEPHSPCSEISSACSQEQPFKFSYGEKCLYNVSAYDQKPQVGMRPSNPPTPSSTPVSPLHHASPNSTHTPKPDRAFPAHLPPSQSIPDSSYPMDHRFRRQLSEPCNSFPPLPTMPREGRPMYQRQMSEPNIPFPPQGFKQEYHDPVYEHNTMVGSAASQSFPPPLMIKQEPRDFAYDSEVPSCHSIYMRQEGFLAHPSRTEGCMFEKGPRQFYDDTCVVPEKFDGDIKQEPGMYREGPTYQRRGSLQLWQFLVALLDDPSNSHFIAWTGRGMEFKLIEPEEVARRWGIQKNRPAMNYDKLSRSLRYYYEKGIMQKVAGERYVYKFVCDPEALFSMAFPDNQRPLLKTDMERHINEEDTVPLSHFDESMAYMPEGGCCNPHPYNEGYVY
ETV5, sequence (P41161 whole entry): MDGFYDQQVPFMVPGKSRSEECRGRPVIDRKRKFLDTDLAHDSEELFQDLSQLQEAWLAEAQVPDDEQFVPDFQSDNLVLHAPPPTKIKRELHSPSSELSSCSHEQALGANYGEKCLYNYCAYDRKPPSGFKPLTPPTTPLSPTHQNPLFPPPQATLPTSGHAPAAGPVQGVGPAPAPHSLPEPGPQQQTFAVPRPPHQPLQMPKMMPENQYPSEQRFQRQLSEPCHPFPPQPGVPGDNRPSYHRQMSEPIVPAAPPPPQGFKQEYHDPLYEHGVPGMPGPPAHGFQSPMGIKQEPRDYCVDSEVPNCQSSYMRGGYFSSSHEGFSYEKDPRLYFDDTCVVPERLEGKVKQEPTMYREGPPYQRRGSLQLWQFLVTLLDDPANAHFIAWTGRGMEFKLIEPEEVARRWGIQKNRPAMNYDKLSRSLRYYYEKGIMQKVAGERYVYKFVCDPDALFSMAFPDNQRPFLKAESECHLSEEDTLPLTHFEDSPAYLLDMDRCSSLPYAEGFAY
CRX, sequence (O43186 whole entry): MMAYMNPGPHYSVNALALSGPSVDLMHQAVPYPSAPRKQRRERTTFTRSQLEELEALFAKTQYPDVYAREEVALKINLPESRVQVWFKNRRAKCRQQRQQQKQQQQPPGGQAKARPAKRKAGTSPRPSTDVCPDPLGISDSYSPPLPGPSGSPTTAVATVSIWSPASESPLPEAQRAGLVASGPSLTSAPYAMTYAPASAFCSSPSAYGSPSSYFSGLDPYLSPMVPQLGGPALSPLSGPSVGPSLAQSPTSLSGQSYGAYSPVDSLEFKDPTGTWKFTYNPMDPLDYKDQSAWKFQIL

As for CGACTC, the binding signal in the assay with FEV was 1.42 fold enrichment (6-mer frequency, TF over GST control); with ETV5, 1.44 fold enrichment (6-mer frequency, TF over GST control); in the assay with HSF1, 1.37 fold enrichment (6-mer frequency, TF over GST control); in the assay with SPIC, 1.64 fold enrichment (6-mer frequency, TF over GST control); with ELF4 it was 1.41 fold enrichment (6-mer frequency, TF over GST control); in the assay with ELK4 it was 1.35 fold enrichment (6-mer frequency, TF over GST control). Besides, the binding signal with ETV2 is 1.34 fold enrichment (6-mer frequency, TF over GST control); with ELF3, 1.25 fold enrichment (6-mer frequency, TF over GST control); with CRX, 1.31 fold enrichment (6-mer frequency, TF over GST control); in the assay with ETV1, 1.41 fold enrichment (6-mer frequency, TF over GST control); in the assay with ERF, 1.59 fold enrichment (6-mer frequency, TF over GST control); with ETV3L, 1.36 fold enrichment (6-mer frequency, TF over GST control). In addition, the binding signal with ETS2 was 1.38 fold enrichment (6-mer frequency, TF over GST control); in the assay with SPDEF, 1.29 fold enrichment (6-mer frequency, TF over GST control); with ETV7, 1.29 fold enrichment (6-mer frequency, TF over GST control); with ELF5 it was 1.33 fold enrichment (6-mer frequency, TF over GST control); in the assay with ETV3, 1.29 fold enrichment (6-mer frequency, TF over GST control); with ETV6, 1.38 fold enrichment (6-mer frequency, TF over GST control).
